# “And” between values parts separate entries of the source, which are not always exact repeats. Equal entries are not always repeated. The source made the active and inactive calls.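 How the source made its calls, unless noted: active means normalized viability below 100% at a tested concentration; inactive means the rest.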 Where a SMILES comes first, the peptide text is derived from it. The star is where a group is joined. Cbz = O=C(OCc1ccccc1)*; CH2F = FC*
# What was measured:
# [1] = hESC survival regulators, cell-based (AID 493140; call rule not given here;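 further: cells exposed to compounds for four days before counting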); conditions: human embryonic stem cell survival screen; stronger effect = higher value
# [2] = sensitizers of A549 cells to miR-34 induction, primary screen, imaging, A549 dox-inducible miR-34, nuclei and caspase counts (AID 1347080;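 active means compounds whose cell count with miR-34 switched on is under 0.7 times the count with it off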); conditions: A549 miR-34 inducible, Hoechst nuclei count, 48 h
# [3] = inhibitors of Cryptococcus chitosan production, flow cytometry, Cibacron Brilliant Red staining (AID 1347148; call rule not given here;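 further: compound exposure lasted three days at 37 degrees C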); conditions: Cryptococcus neoformans chitosan, stronger effect = lower value; at 10 µM unless noted
# [4] = target: Mitogen-activated protein kinase 7 (Homo sapiens) (UniProt Q13164); assay: ERK5 transactivation activators in reporter cells, primary screen, cell-based, HTS (AID 1508626;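 active means luciferase signal above three times the same-plate solvent-only control wells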;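 further: luciferase driven by Gal4-ERK5 fusion binding five Gal4 sites before minimal TATA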); conditions: HeLa Gal4-ERK5 transactivation, 18 h, at 5 µM, stronger effect = higher value
# [5] = survival rescue of mitochondrial mutant cells in low glucose, primary screen, MELAS cybrids, Rieske KO mouse fibroblasts, CellTiter-Glo (AID 1508586;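 active means mean z-score across replicates of 1.96 or higher in either the MELAS or the Rieske mutant cell line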;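 further: z relative to plate mean and SD of compound and empty wells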)
# [6] = circadian clock period modulators, cell-based, LOPAC library, luminescence reporter (AID 2774; call rule not given here;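 further: values are relative to mean of DMSO wells on each plate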); conditions: circadian reporter cells, at 7 µM, actives lie on both sides
# [7] = tested on: Hepatitis C virus NS3 helicase; assay: HCV NS3 helicase inhibitors, primary screen, biochemical, fluorescence polarization, LOPAC1280 library (AID 687035; in the data active means inhibition above about 37%); conditions: Purified HCV NS3 helicase, Cy5-dT15 ssDNA binding fluorescence polarization; stronger effect = higher value; concentration not given here
# [8] = Cy5 fluorescence quenching or enhancement artefacts, artefact control for HCV NS3 helicase inhibitor project, biochemical, LOPAC1280 (AID 687037; call rule not given here); conditions: Cy5-DNA-NS3h complex fluorescence interference counterscreen
# [9] = phospholipid biosynthesis inhibitors in animal cells, primary screen, cell-based, LOPAC library, screen 4 (AID 1347384; call rule not given here); conditions: phospholipid biosynthesis inhibition screen, at 10 µM
# [10] = viability rescue of complex I mutant cybrids, primary screen, cell-based, galactose medium, ATP luminescence (AID 1645843;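 active means z-score of at least 1.8 in each of two replicates, scored against plate mean and spread of sample wells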;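 further: positive z means more ATP and so rescue of galactose-driven cybrid death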); conditions: complex I mutant cybrid cells, 72 h, stronger effect = higher value
# [11] = ovarian cancer cell viability with rucaparib, profiling panel, oncology-focused library, rucaparib conditional (AID 1508598); conditions: patient-derived ovarian cancer cells, CellTiter-Glo viability, 144 h, stronger effect = lower value
# [12] = stronger effect = lower value, cell number ratio, induced over uninduced
# [13] = measured here: relative caspase fold change +Dox/-Dox
# [14] = measured here: total cells with miR-34 induction, stronger effect = lower value
# [15] = measured here: total cells without miR-34 induction
# Chain of Mitogen-activated protein kinase 7 (Homo sapiens) (Q13164 whole entry, looked up, the tested form may be a part): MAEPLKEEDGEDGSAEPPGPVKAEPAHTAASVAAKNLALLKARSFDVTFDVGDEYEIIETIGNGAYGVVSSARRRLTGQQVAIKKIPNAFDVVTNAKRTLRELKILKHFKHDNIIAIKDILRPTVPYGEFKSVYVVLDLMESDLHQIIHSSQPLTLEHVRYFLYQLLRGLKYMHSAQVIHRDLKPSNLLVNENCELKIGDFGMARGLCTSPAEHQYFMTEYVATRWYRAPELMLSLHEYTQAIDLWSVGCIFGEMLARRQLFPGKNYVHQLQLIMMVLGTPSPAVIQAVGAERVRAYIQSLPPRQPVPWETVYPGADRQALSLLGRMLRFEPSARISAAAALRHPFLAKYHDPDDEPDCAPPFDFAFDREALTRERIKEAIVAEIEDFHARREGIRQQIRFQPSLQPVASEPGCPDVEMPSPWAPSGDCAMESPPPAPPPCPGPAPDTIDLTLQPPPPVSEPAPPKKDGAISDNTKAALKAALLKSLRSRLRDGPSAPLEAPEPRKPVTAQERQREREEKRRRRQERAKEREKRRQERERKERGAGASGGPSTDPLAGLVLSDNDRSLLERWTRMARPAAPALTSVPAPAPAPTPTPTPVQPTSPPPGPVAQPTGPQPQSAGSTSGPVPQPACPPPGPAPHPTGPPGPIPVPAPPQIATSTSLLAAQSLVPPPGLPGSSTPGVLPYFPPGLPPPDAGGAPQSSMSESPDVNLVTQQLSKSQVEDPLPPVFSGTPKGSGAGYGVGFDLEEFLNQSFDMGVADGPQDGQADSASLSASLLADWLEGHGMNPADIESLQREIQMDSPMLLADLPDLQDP
structure (smiles),measurement,setting,value
CC/C=C\C/C=C\C/C=C\CCCCCCCCCCCC(=O)O,survival,[1],81.8 (inactive)
same,fold change,[2]; [12],0.989 (inactive)
same,fold change,[2]; [13],0.936
same,cell count,[2]; [14],5970
same,cell count,[2]; [15],6030
same,fold fluorescence,[3],4.89 (inactive)
CC(C)c1cccc(O)c(=O)c1,fold change,[2]; [12],0.903 (inactive)
same,fold change,[2]; [13],1.02
same,cell count,[2]; [14],1840
same,cell count,[2]; [15],2030
same,fold fluorescence,[3],10.2 [at 304.5 µM] (inactive)
same,luciferase signal,[4],44 AU (inactive)
CCOC(=O)C1OC1C(=O)NC(CC(C)C)C(=O)NCCC(C)C (centres undefined),fold change,[2]; [12],0.903 (inactive)
same,fold change,[2]; [13],0.67
same,cell count,[2]; [14],8060
same,cell count,[2]; [15],8930
same,fold fluorescence,[3],5.77 [at 146 µM] (inactive)
same,z-score,"[5]; MELAS cybrid survival, CellTiter-Glo 48 h, stronger effect = higher value",-0.522 (inactive)
same,z-score,"[5]; Rieske KO mouse fibroblast survival, CellTiter-Glo 72 h",-1.31
N#C/C(=C\c1cc(Cl)cc(Cl)c1)c1cccnc1,survival,[1],87.3 (inactive)
same,fold change,[2]; [12],1.04 (inactive)
same,fold change,[2]; [13],0.973
same,cell count,[2]; [14],1950
same,cell count,[2]; [15],1890
same,fold fluorescence,[3],4 [at 181.7 µM] (inactive)
O=Cc1c2[nH]c3ccccc3c2cc2[nH]c3ccccc3c12,survival,[1],124 (inactive)
same,fold change,[2]; [12],0.873 (inactive)
same,fold change,[2]; [13],1.33
same,cell count,[2]; [14],4820
same,cell count,[2]; [15],5520
same,fold fluorescence,[3],4.2 (inactive)
CCCCCCCCCCCCCCC[C@H](O)[C@H](N)CO,period change,[6],-0.08 h (inactive)
same,inhibition,[7],4% (inactive)
same,fluorescence ratio (interference),[8],0.9 (inactive)
same,fold change,[2]; [12],0.911 (inactive)
same,fold change,[2]; [13],1.55
same,cell count,[2]; [14],1060
same,cell count,[2]; [15],1170
same,fold fluorescence,[3],8.12 (inactive)
same,outcome,[9],inactive
same,z-score,[10],-0.39 (inactive)
COC(=O)C[C@H](NC(=O)[C@H](C)NC(=O)[C@@H](NC(=O)OCc1ccccc1)C(C)C)C(=O)CF (Cbz-Val-Ala-Asp(OMe)-CH2F),fold change,[2]; [12],0.848 (inactive)
same,fold change,[2]; [13],0.772
same,cell count,[2]; [14],5320
same,cell count,[2]; [15],6270
same,fold fluorescence,[3],3.45 [at 107 µM] (inactive)
same,viability,"[11]; at 0.000305 µM, OCI-C5x cells, with rucaparib 10 µM, 100% = cells with rucaparib alone",111% (inactive)
same,viability,"[11]; at 0.000305 µM, OCI-C5x cells, without rucaparib",113% (inactive)
same,viability,"[11]; at 0.000305 µM, OCI-P5x cells, with rucaparib 20 µM, 100% = cells with rucaparib alone",101% (inactive)
same,viability,"[11]; at 0.000305 µM, OCI-P5x cells, without rucaparib",108% (inactive)
same,viability,"[11]; at 0.00122 µM, OCI-C5x cells, with rucaparib 10 µM, 100% = cells with rucaparib alone",113% (inactive)
same,viability,"[11]; at 0.00122 µM, OCI-C5x cells, without rucaparib",122% (inactive)
same,viability,"[11]; at 0.00122 µM, OCI-P5x cells, with rucaparib 20 µM, 100% = cells with rucaparib alone",104% (inactive)
same,viability,"[11]; at 0.00122 µM, OCI-P5x cells, without rucaparib",107% (inactive)
same,viability,"[11]; at 0.00488 µM, OCI-C5x cells, with rucaparib 10 µM, 100% = cells with rucaparib alone",106% (inactive)
same,viability,"[11]; at 0.00488 µM, OCI-C5x cells, without rucaparib",114% (inactive)
same,viability,"[11]; at 0.00488 µM, OCI-P5x cells, with rucaparib 20 µM, 100% = cells with rucaparib alone",102% (inactive)
same,viability,"[11]; at 0.00488 µM, OCI-P5x cells, without rucaparib",112% (inactive)
same,viability,"[11]; at 0.0195 µM, OCI-C5x cells, with rucaparib 10 µM, 100% = cells with rucaparib alone",113% (inactive)
same,viability,"[11]; at 0.0195 µM, OCI-C5x cells, without rucaparib",119% (inactive)
same,viability,"[11]; at 0.0195 µM, OCI-P5x cells, with rucaparib 20 µM, 100% = cells with rucaparib alone",110% (inactive)
same,viability,"[11]; at 0.0195 µM, OCI-P5x cells, without rucaparib",102% (inactive)
same,viability,"[11]; at 0.0781 µM, OCI-C5x cells, with rucaparib 10 µM, 100% = cells with rucaparib alone",110% (inactive)
same,viability,"[11]; at 0.0781 µM, OCI-C5x cells, without rucaparib",120% (inactive)
same,viability,"[11]; at 0.0781 µM, OCI-P5x cells, with rucaparib 20 µM, 100% = cells with rucaparib alone",108% (inactive)
same,viability,"[11]; at 0.0781 µM, OCI-P5x cells, without rucaparib",111% (inactive)
same,viability,"[11]; at 0.313 µM, OCI-C5x cells, with rucaparib 10 µM, 100% = cells with rucaparib alone",104% (inactive)
same,viability,"[11]; at 0.313 µM, OCI-C5x cells, without rucaparib",118% (inactive)
same,viability,"[11]; at 0.313 µM, OCI-P5x cells, with rucaparib 20 µM, 100% = cells with rucaparib alone",96.2% (active)
same,viability,"[11]; at 0.313 µM, OCI-P5x cells, without rucaparib",107% (inactive)
same,viability,"[11]; at 1.25 µM, OCI-C5x cells, with rucaparib 10 µM, 100% = cells with rucaparib alone",117% (inactive)
same,viability,"[11]; at 1.25 µM, OCI-C5x cells, without rucaparib",115% (inactive)
same,viability,"[11]; at 1.25 µM, OCI-P5x cells, with rucaparib 20 µM, 100% = cells with rucaparib alone",103% (inactive)
same,viability,"[11]; at 1.25 µM, OCI-P5x cells, without rucaparib",106% (inactive)
same,viability,"[11]; at 5 µM, OCI-C5x cells, with rucaparib 10 µM, 100% = cells with rucaparib alone",115% (inactive)
same,viability,"[11]; at 5 µM, OCI-C5x cells, without rucaparib",119% (inactive)
same,viability,"[11]; at 5 µM, OCI-P5x cells, with rucaparib 20 µM, 100% = cells with rucaparib alone",106% (inactive)
same,viability,"[11]; at 5 µM, OCI-P5x cells, without rucaparib",108% (inactive)
CCCCC/C=C\C/C=C\CC1OC1C/C=C\CCCC(=O)O (centres undefined),survival,[1],95.7 (inactive)
same,fold change,[2]; [12],1.01 (inactive)
same,fold change,[2]; [13],1.19
same,cell count,[2]; [14],5810
same,cell count,[2]; [15],5750
same,fold fluorescence,[3],5.26 [at 1 µM] (inactive)
CCCCCCCCCC(=O)N[C@H](CN1CCOCC1)[C@H](O)c1ccccc1,survival,[1],80.8 (inactive)
same,fold change,[2]; [12],0.988 (inactive)
same,fold change,[2]; [13],1.18
same,cell count,[2]; [14],5550
same,cell count,[2]; [15],5620
same,fold fluorescence,[3],3.25 (active)
CCCCCCCCCCCCCC(=O)N[C@@H](C)[C@H](O)c1ccccc1,survival,[1],95 (inactive)
same,fold change,[2]; [12],0.995 (inactive)
same,fold change,[2]; [13],0.985
same,cell count,[2]; [14],6160
same,cell count,[2]; [15],6200
same,fold fluorescence,[3],3.67 (inactive) and 4.53 (inactive)
CCCCCC(=O)/C=C/C=C\C/C=C\C/C=C\CCCC(=O)O,fold change,[2]; [12],0.995 (inactive)
same,fold change,[2]; [13],1.32
same,cell count,[2]; [14],6100
same,cell count,[2]; [15],6140
same,fold fluorescence,[3],5.6 [at 1 µM] (inactive)
CCCCC[C@H](O)/C=C/C=C\C=C\C=C\[C@@H](O)[C@@H](O)CCCC(=O)O,survival,[1],89.1 (inactive)
same,fold change,[2]; [12],0.912 (inactive)
same,fold change,[2]; [13],1.26
same,cell count,[2]; [14],5670
same,cell count,[2]; [15],6220
same,fold fluorescence,[3],4.45 [at 1 µM] (inactive)
COCCOc1cc2nc[nH]c(=O)c2cc1OCCOC,fold change,[2]; [12],1.02 (inactive)
same,fold change,[2]; [13],1.39
same,cell count,[2]; [14],10200
same,cell count,[2]; [15],10100
same,outcome,[9],inactive
same,z-score,[10],1.01 (inactive)
CCCCN(CC)c1nc(C)nc2c1c(C)cn2-c1c(C)cc(C)cc1C,fold change,[2]; [12],1.08 (inactive)
same,fold change,[2]; [13],0.964
same,cell count,[2]; [14],6200
same,cell count,[2]; [15],5770
same,outcome,[9],inactive
same,z-score,[10],-1.29 (inactive)

# Source: PubChem BioAssay
